Source: PubChem BioAssay AID1159580 (chemical genetic matrix, 2015)
Screen size: about 5,500 compounds; about 2,000 (36%) were called active. Not shown: some 18% with an inconclusive outcome. Rule as the data show it: active = normalized growth mostly below about 0.91 (no sharp cut-off); inconclusive = no clear call, values can overlap the other calls; inactive = mostly above about 0.92. This is one part of the list.

Assay: chemical genetic growth profiling, strain panel (AID 1159580);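 also: tested at 20 µM; growth read once vehicle control cultures reached saturation at 30 °C; 1 = growth at the plate median or of vehicle wells; lower values mean less growth of the strain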
Conditions: growth OD

Measured: normalized growth

CC1=C2[C@](C)(C=CC1=O)C[C@H](O)[C@H]1[C@H](C)C(=O)O[C@]21C
inactive: S. cerevisiae deletion strains, locus YAL013W, strain DEP1, hits give low values 1.01 | S. cerevisiae deletion strains, locus YBR021W, strain FUR4, hits give low values 1 | S. cerevisiae deletion strains, locus YBR229C, strain ROT2, hits give low values 1.01 | S. cerevisiae deletion strains, locus YCL029C, strain bik1, hits give low values 1.03 | S. cerevisiae deletion strains, locus YDL035C, strain GPR1, hits give low values 1.02 | S. cerevisiae deletion strains, locus YDL074C, strain BRE1, hits give low values 1.01 | S. cerevisiae deletion strains, locus YDL101C, strain DUN1, hits give low values 1.02 | S. cerevisiae deletion strains, locus YDL134C, strain PPH21, hits give low values 1.01 | S. cerevisiae deletion strains, locus YDL185W, strain tfp1, hits give low values 1.03 | S. cerevisiae deletion strains, locus YDL192W, strain arf1, hits give low values 1.04 | S. cerevisiae deletion strains, locus YDR101C, strain arx1, hits give low values 1.01 | S. cerevisiae deletion strains, locus YDR150W, strain NUM1, hits give low values 1.01 | S. cerevisiae deletion strains, locus YDR162C, strain NBP2, hits give low values 1.03 | S. cerevisiae deletion strains, locus YDR318W, strain mcm21, hits give low values 1.03 | S. cerevisiae deletion strains, locus YDR388W, hits give low values 1.02 | S. cerevisiae deletion strains, locus YDR502C, strain sam2, hits give low values 1.03 | S. cerevisiae deletion strains, locus YEL061C, strain CIN8, hits give low values 1.01 | S. cerevisiae deletion strains, locus YER110C, hits give low values 1.03 | S. cerevisiae deletion strains, locus YER155C, strain BEM2, hits give low values 1.01 | S. cerevisiae deletion strains, locus YER167W, strain BCK2, hits give low values 1.02 | S. cerevisiae deletion strains, locus YGL078C, strain dbp3, hits give low values 1.04 | S. cerevisiae deletion strains, locus YGL086W, strain mad1, hits give low values 1.02 | S. cerevisiae deletion strains, locus YGL248W, strain PDE1, hits give low values 1.01 | S. cerevisiae deletion strains, locus YGR078C, strain PAC10, hits give low values 1.01 | S. cerevisiae deletion strains, locus YGR135W, strain pre9, hits give low values 1.01 | S. cerevisiae deletion strains, locus YGR229C, strain SMI1, hits give low values 1.01 | S. cerevisiae deletion strains, locus YGR252W, strain gcn5, hits give low values 1.07 | S. cerevisiae deletion strains, locus YHR030C, strain SLT2, hits give low values 1.01 | S. cerevisiae deletion strains, locus YHR079C, strain IRE1 (second series), hits give low values 1.03 | S. cerevisiae deletion strains, locus YHR094C, strain hxt1, hits give low values 1.03 | S. cerevisiae deletion strains, locus YHR129C, strain ARP1, hits give low values 1.01 | S. cerevisiae deletion strains, locus YHR200W, strain rpn10, hits give low values 1.03 | S. cerevisiae deletion strains, locus YIL066C, strain RNR3, hits give low values 1.03 | S. cerevisiae deletion strains, locus YIL073C, strain SPO22, hits give low values 1.1 | S. cerevisiae deletion strains, locus YIL125W, strain kgd1, hits give low values 1.03 | S. cerevisiae deletion strains, locus YIR030C, strain dcg1, hits give low values 1.02 | S. cerevisiae deletion strains, locus YJL095W, strain BCK1, hits give low values 1.01 | S. cerevisiae deletion strains, locus YJL134W, strain LCB3, hits give low values 1 | S. cerevisiae deletion strains, locus YJL168C, strain set2, hits give low values 1.03 | S. cerevisiae deletion strains, locus YJL187C, strain SWE1 (second series), hits give low values 1.01 | S. cerevisiae deletion strains, locus YJR043C, strain POL32, hits give low values 1.02 | S. cerevisiae deletion strains, locus YJR075W, strain HOC1, hits give low values 1.02 | S. cerevisiae deletion strains, locus YKL009W, strain mrt4, hits give low values 1.04 | S. cerevisiae deletion strains, locus YKL068W, hits give low values 1.04 | S. cerevisiae deletion strains, locus YKL085W, strain MDH1 (second series), hits give low values 1.02 | S. cerevisiae deletion strains, locus YKL085W, strain MDH1, hits give low values 1.02 | S. cerevisiae deletion strains, locus YKL190W, strain CNB1, hits give low values 1.01 | S. cerevisiae deletion strains, locus YKR001C, strain vps1, hits give low values 1.03 | S. cerevisiae deletion strains, locus YLR039C, strain RIC1, hits give low values 1.07 | S. cerevisiae deletion strains, locus YLR058C, strain SHM2, hits give low values 1.02 | S. cerevisiae deletion strains, locus YLR102C, strain apc9, hits give low values 1.02 | S. cerevisiae deletion strains, locus YLR262C, strain YPT6, hits give low values 1.05 | S. cerevisiae deletion strains, locus YLR268W, strain sec22, hits give low values 1.02 | S. cerevisiae deletion strains, locus YLR330W, strain CHS5, hits give low values 1.01 | S. cerevisiae deletion strains, locus YLR342W, strain FKS1 (second series), hits give low values 1.02 | S. cerevisiae deletion strains, locus YLR371W, strain rom2, hits give low values 1.03 | S. cerevisiae deletion strains, locus YLR418C, strain cdc73, hits give low values 1.04 | S. cerevisiae deletion strains, locus YML016C, strain PPZ1, hits give low values 1.01 | S. cerevisiae deletion strains, locus YML032C, strain rad52, hits give low values 1.05 | S. cerevisiae deletion strains, locus YML124C, strain tub3, hits give low values 1.03 | S. cerevisiae deletion strains, locus YMR078C, strain ctf18, hits give low values 1.04 | S. cerevisiae deletion strains, locus YMR223W, strain ubp8, hits give low values 1.04 | S. cerevisiae deletion strains, locus YMR263W, strain SAP30, hits give low values 1 | S. cerevisiae deletion strains, locus YMR307W, strain GAS1, hits give low values 1.08 | S. cerevisiae deletion strains, locus YNL067W, strain RPL9B, hits give low values 1.01 | S. cerevisiae deletion strains, locus YNL128W, strain TEP1, hits give low values 1.02 | S. cerevisiae deletion strains, locus YNL153C, strain GIM3, hits give low values 0.999 | S. cerevisiae deletion strains, locus YNL233W, strain BNI4, hits give low values 1.01 | S. cerevisiae deletion strains, locus YNL250W, strain rad50, hits give low values 1.06 | S. cerevisiae deletion strains, locus YNL271C, strain bni1, hits give low values 1.03 | S. cerevisiae deletion strains, locus YNL298W, strain CLA4, hits give low values 1.03 | S. cerevisiae deletion strains, locus YNL307C, strain MCK1, hits give low values 1.04 | S. cerevisiae deletion strains, locus YNL322C, strain KRE1, hits give low values 1.02 | S. cerevisiae deletion strains, locus YNR052C, strain pop2, hits give low values 1.04 | S. cerevisiae deletion strains, locus YOL006C, strain TOP1, hits give low values 1.03 | S. cerevisiae deletion strains, locus YOL012C, strain htz1 0.937 | S. cerevisiae deletion strains, locus YOL147C, strain pex11, hits give low values 1.03 | S. cerevisiae deletion strains, locus YOR061W, strain CKA2, hits give low values 1.01 | S. cerevisiae deletion strains, locus YOR069W, strain VPS5, hits give low values 1 | S. cerevisiae deletion strains, locus YOR136W, strain idh2, hits give low values 1.03 | S. cerevisiae deletion strains, locus YOR144C, strain elg1, hits give low values 1.02 | S. cerevisiae deletion strains, locus YOR184W, strain ser1, hits give low values 1.04 | S. cerevisiae deletion strains, locus YOR316C, strain cot1, hits give low values 1.02 | S. cerevisiae deletion strains, locus YPL055C, strain LGE1, hits give low values 1.03 | S. cerevisiae deletion strains, locus YPL241C, strain CIN2, hits give low values 1.01 | S. cerevisiae deletion strains, locus YPR119W, strain clb2, hits give low values 1.03 | S. cerevisiae deletion strains, locus YPR141C, strain kar3, hits give low values 1.04 | S. cerevisiae deletion strains, locus YPR163C, strain tif3, hits give low values 1.02 | S. cerevisiae deletion strains, locus YPR167C, strain met16, hits give low values 1.02 | S. cerevisiae deletion strains, strain wtn01, hits give low values 1 | S. cerevisiae strains, strain wild type, hits give low values 1.02
